Some test systems named below: SR leukemia; RPMI-8226 leukemia; OVCAR-5 ovarian; OVCAR-4 ovarian; SK-OV-3 ovarian; IGROV1 ovarian; OVCAR-3 ovarian; HS 578T breast; NCI/ADR-RES ovarian.
Common to all, as to test: NCI-60 one-dose screen, 48 h (100 = growth as untreated, 0 = no growth, -100 = all killed)
Conditions in all cases: 10 µM unless noted

Compounds without any hit were thinned out: in the full panel of roughly 83,000, 20% have a hit.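 Growth was measured after 48 h exposure to one concentration of compound in 96-well plates. Values under 10 count as active.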 Unmarked numbers belong to inactive results. The source made the active and inactive calls.

With `CCCn1cnc2c(c1=N)C(c1ccc(F)cc1)c1sc3c(F)cccc3c1O2` (configuration not stated), the growth in the assay with SR leukemia is 28.8%; with RPMI-8226 leukemia, 39.7%; in the assay on OVCAR-5 ovarian, 81.4%; in the assay on OVCAR-4 ovarian, 76.7%; in the assay on SK-OV-3 ovarian, 71%; in the assay on IGROV1 ovarian, 46.2%. In addition, the growth is 10.5% with OVCAR-3 ovarian, 28.7% with HS 578T breast and 31.1% in the assay with NCI/ADR-RES ovarian.
In the case of `Fc1cccc(-c2ccc3c(c2)C2(CCNCC2)CN3)c1`, the growth is 110% with SR leukemia; 95.7% with RPMI-8226 leukemia; 103% in the assay with OVCAR-5 ovarian; 92% with OVCAR-4 ovarian; 112% with SK-OV-3 ovarian; 97.4% in the assay on IGROV1 ovarian. For the same molecule, the growth was 102% with OVCAR-3 ovarian, 105% with HS 578T breast and 95.5% in the assay with NCI/ADR-RES ovarian.
For `CCNC(=O)Oc1ccc(/C(=C(/CC)Cc2ccccc2)c2ccc(OCCN3CCCC3)cc2)cc1`, the growth is 75.5% with SR leukemia; 77.7% in the assay on RPMI-8226 leukemia; 94.6% in the assay with OVCAR-5 ovarian; 93.3% with OVCAR-4 ovarian; 88.5% in the assay on SK-OV-3 ovarian; 91.5% in the assay with IGROV1 ovarian. Besides, the growth in the assay on OVCAR-3 ovarian is 96.9%; in the assay on HS 578T breast, 93.5%; in the assay with NCI/ADR-RES ovarian, 97.9%.
Turning to `Cc1ccc2nc(NC(=O)CSc3nc(-c4ccccc4)c(C#N)c4nnnn34)sc2c1`, the growth in the assay on SR leukemia was 72.8%; in the assay on RPMI-8226 leukemia, 117%; in the assay on OVCAR-5 ovarian it was 113%; with OVCAR-4 ovarian, 101%; with SK-OV-3 ovarian, 100%; in the assay with IGROV1 ovarian, 102%. The growth in the assay on OVCAR-3 ovarian is 122%; in the assay on HS 578T breast, 98%; with NCI/ADR-RES ovarian it was 106%.
As for `C#CC#CC#CC#CC#CC#CC#CC#CC[C@@H]1OC[C@@H](COC(=O)O[C@@H](C(=O)O[C@H]2C[C@@]3(O)[C@@H](OC(=O)c4ccccc4)[C@@H]4[C@]5(OC(C)=O)CO[C@@H]5C[C@H](O)[C@@]4(C)C(=O)[C@H](OC(C)=O)C(=C2C)C3(C)C)[C@@H](NC(=O)c2ccccc2)c2ccccc2)O1`, the growth is 3.63% (active) with SR leukemia; 5.29% (active) in the assay with RPMI-8226 leukemia; 5.15% (active) in the assay with OVCAR-5 ovarian; 83.9% with OVCAR-4 ovarian; 98.6% in the assay on SK-OV-3 ovarian; 19.3% in the assay on IGROV1 ovarian. The growth in the assay with OVCAR-3 ovarian was 100%; in the assay with HS 578T breast, 94.1%; with NCI/ADR-RES ovarian, 62.5%.
Turning to `C=C(C)[C@@H]1CC[C@]2(C)[C@H](CC=C3[C@@H]4CC(C)(C)CC[C@]4(CO)CC[C@]32C)[C@@]1(C)CCCN`, the growth in the assay on SR leukemia is -52.1% (active); in the assay on RPMI-8226 leukemia, -47.5% (active); with OVCAR-5 ovarian, 26%; with OVCAR-4 ovarian, -21.8% (active); in the assay on SK-OV-3 ovarian it was 82.8%; with IGROV1 ovarian, 8.73% (active). Further, the growth in the assay with OVCAR-3 ovarian was -42% (active); with HS 578T breast, 43.4%; in the assay on NCI/ADR-RES ovarian, 49.1%.
For `NC1=Nc2cc(OCCCCN3Cc4ccccc4C3)c(OCC3CC3)cc2C12CCCC2`, the growth was 11.3% in the assay with SR leukemia; 5.52% (active) in the assay on RPMI-8226 leukemia; 65.3% in the assay on OVCAR-5 ovarian; 39.6% in the assay with OVCAR-4 ovarian; 93.4% in the assay on SK-OV-3 ovarian; 50% in the assay with IGROV1 ovarian. In addition, the growth is 52.5% in the assay with OVCAR-3 ovarian, 53.3% in the assay on HS 578T breast and 73.2% in the assay on NCI/ADR-RES ovarian.
Take `C=CC(=O)Nc1ccc(Oc2nccc(Nc3nnc(-c4ccc(C)cc4)s3)n2)cc1`: the growth in the assay with SR leukemia is 36.2%; in the assay on RPMI-8226 leukemia it was 61.8%; with OVCAR-5 ovarian it was 105%; with OVCAR-4 ovarian, 99%; in the assay with IGROV1 ovarian, 62.5%; with OVCAR-3 ovarian, 43%. The growth is 67.4% in the assay on HS 578T breast and 59.1% with NCI/ADR-RES ovarian.
On to `c1ccc2c(c1)CCCc1nnc3nc4ccccc4n3c1-2`, for which the growth in the assay with SR leukemia was 20.5%; in the assay with RPMI-8226 leukemia, 31.6%; in the assay with OVCAR-5 ovarian, 37.8%; with OVCAR-4 ovarian, 17.9%; in the assay on SK-OV-3 ovarian it was 50.3%; in the assay with IGROV1 ovarian, 43.7%. Further, the results for the growth in the assay with OVCAR-3 ovarian, in the assay on HS 578T breast and in the assay on NCI/ADR-RES ovarian were 23.6%, 77.1% and 24.6%, respectively.
For the molecule `COC(=O)c1cc(Br)ccc1O`, the growth was 89.2% in the assay on SR leukemia; 94.5% in the assay with RPMI-8226 leukemia; 100% in the assay on OVCAR-5 ovarian; 110% in the assay with OVCAR-4 ovarian; 108% in the assay on SK-OV-3 ovarian; 110% in the assay with IGROV1 ovarian. Further, the growth with OVCAR-3 ovarian was 117%; with HS 578T breast it was 117%; with NCI/ADR-RES ovarian it was 107%.
Turning to `O=[N+]([O-])c1cc(NS(=O)(=O)c2ccccc2)ccc1NS(=O)(=O)c1ccccc1`, the growth was 128% in the assay with SR leukemia; 109% in the assay on RPMI-8226 leukemia; 106% in the assay on OVCAR-5 ovarian; 106% with OVCAR-4 ovarian; 102% with SK-OV-3 ovarian; 119% in the assay on IGROV1 ovarian. Moreover, the growth with OVCAR-3 ovarian was 111%; in the assay on HS 578T breast, 98.5%; in the assay on NCI/ADR-RES ovarian, 105%.
Regarding `Nc1nc2c(c3ncccc13)C(c1cccc(Cl)c1)Cc1ncccc1-2` (configuration not stated), the growth in the assay on SR leukemia is 8.92% (active); in the assay on RPMI-8226 leukemia it was 32.4%; with OVCAR-4 ovarian, 52.4%; in the assay with SK-OV-3 ovarian, 14.1%; in the assay on IGROV1 ovarian it was 50.5%; in the assay on OVCAR-3 ovarian it was 0.176% (active). The growth is 31.1% with HS 578T breast and 18.7% with NCI/ADR-RES ovarian.
Consider `Cc1ccc(CNc2c3ccccc3nc3ccccc23)cc1`, for which the growth with SR leukemia is -0.81% (active); in the assay with RPMI-8226 leukemia, -11% (active); in the assay with OVCAR-5 ovarian, 38.1%; in the assay with OVCAR-4 ovarian, 24.5%; with SK-OV-3 ovarian, 46.9%; in the assay with IGROV1 ovarian it was 19.4%. In addition, the growth was 34.1% with OVCAR-3 ovarian and 38.5% with HS 578T breast.
Turning to `COc1ccc(C2=NN(C(C)=O)C(c3cn(-c4ccccc4)nc3-c3ccc(Cl)cc3)C2)cc1` (configuration not stated), the growth with SR leukemia is 10.7%; in the assay on RPMI-8226 leukemia, 37.3%; in the assay on OVCAR-5 ovarian, 68.1%; in the assay on OVCAR-4 ovarian, -23.5% (active); in the assay on SK-OV-3 ovarian, 38.1%; in the assay with IGROV1 ovarian, 54.1%. Moreover, the values for the growth in the assay on OVCAR-3 ovarian, in the assay on HS 578T breast and in the assay on NCI/ADR-RES ovarian were -42.6% (active), 26.2% and 15.3%, respectively.
Consider `Fc1ccc(Cn2cc(CSc3nc4ccccc4o3)nn2)cc1`, for which the growth was 103% with SR leukemia; 105% with RPMI-8226 leukemia; 100% in the assay on OVCAR-5 ovarian; 98.9% in the assay on OVCAR-4 ovarian; 91.3% in the assay with SK-OV-3 ovarian; 98.8% in the assay on IGROV1 ovarian. Also, the growth is 98.5% with OVCAR-3 ovarian, 105% with HS 578T breast and 109% with NCI/ADR-RES ovarian.
With `COc1ccc(/C=C/C(c2cc(OC)c(OC)c(OC)c2)n2cncn2)cc1` (configuration not stated), the growth in the assay on SR leukemia was 18.9%; with RPMI-8226 leukemia, 50.8%; in the assay on OVCAR-5 ovarian, 90.2%; in the assay on OVCAR-4 ovarian, 96.8%; with IGROV1 ovarian it was 64.6%; in the assay with OVCAR-3 ovarian it was 9.06% (active). Also, the results for the growth with HS 578T breast and with NCI/ADR-RES ovarian were 51.2% and 36.3%, respectively.
Turning to `O=C(O)[C@@H](Cc1ccc2ccccc2c1)NC(=O)n1c2ccccc2c2ccccc21`, the growth in the assay on SR leukemia is 25.7%; in the assay with RPMI-8226 leukemia it was 9.9% (active); in the assay on OVCAR-5 ovarian, 37.6%; with OVCAR-4 ovarian, 43.9%; with SK-OV-3 ovarian, 39.7%; in the assay with IGROV1 ovarian, 29.6%. For the same molecule, the growth is 6% (active) with OVCAR-3 ovarian, 17.4% in the assay with HS 578T breast and 7.01% (active) with NCI/ADR-RES ovarian.
Turning to `O=C1Nc2ccccc2/C1=C/c1cccn1C(=O)c1ccc(Cl)s1`, the growth is 27.8% in the assay on SR leukemia; 52.5% in the assay on RPMI-8226 leukemia; 66.5% with OVCAR-5 ovarian; 15.3% in the assay on OVCAR-4 ovarian; 38.6% in the assay with IGROV1 ovarian; 38.8% in the assay on OVCAR-3 ovarian. The growth was 70.8% with HS 578T breast and 74.3% with NCI/ADR-RES ovarian.

These data come from PubChem BioAssay (NCI).
